EPAC2 ant val = human EPAC2 antagonism, validation; Q8WZA2; EPAC2 Rap1B BODIPY-GDP exchange, fluorescence; Potency, µM (titrated, usually from 112 µM), for inactives: at the top dose activity, negative = inhibition, actives largely listed as inhibitors; hit rate 1.7% among 16,000; AID 1645886;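 note: 100% = activation by cAMP agonist control; nearly all actives have a fitted effect of over 40% in size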
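Normalized against a 6.5 mM cAMP agonist control, compounds were tested on 100 nM EPAC2 exchanging Rap1B-bound BODIPY-GDP (250 nM) for 50 uM GDP. Fluorescence drop (ex 480, em 540 nm) was tracked at room temperature over 30 min at 5-min intervals.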
EPAC1 ag val = validation of human EPAC1 agonists. O95398. EPAC1 Rap1b BODIPY-GDP exchange, fluorescence. Potency, µM, inactives show max response, positive = active, actives largely listed as activators. hit rate 1% among 16,000; note: nearly all actives have a fitted effect of over 70% in size
Numbers without * were called inactive; i = inactive; ? = inconclusive; ! = repeats disagree; [ ] = another dose, or the depositor's remark. Rows were chosen to be rich in hits. Some 2.9% of all compounds tested hit in one or more screens of this group. Calls come from the whole dose curve; as a rule, active = well fitted curve in the direction sought with a large enough effect; inconclusive = small, poorly fitted or top-dose-only effect, or another doubt; inactive = no such curve, though single readings can be large; an effect the other way counts as inactive or inconclusive. Unless noted, % is set by controls: 0 for no effect and ±100 for the full control effect; potency is the fitted concentration of half-maximal effect.

SMILES	EPAC2 ant val	EPAC1 ag val
CCCC(=O)OC[C@@H](OC(=O)CCC)[C@@H](OC(=O)CCC)[C@H](Cn1c2nc(=O)[nH]c(=O)c-2nc2cc(C)c(C)cc21)OC(=O)CCC	119.0%	?
Cc1cccc(C)c1NC(=O)C(C)N (stereo unspecified)	-13.3%	89.1µM*!
CCOC(=O)C1=C(C)NC(C)=C(C(=O)OCC)C1c1ccccc1C=CC(=O)OC(C)(C)C	-23.8%	-59.3%
COc1ccc(SC[C@H](Cc2ccccc2)N2CC[C@@H](C)CCC2=O)cc1	39.8µM*	5.2%
CNc1nc(-c2cccc(C#N)c2)nc2ccccc12	-12.5%	-36.3%
O=C1CCC[C@@H]2CC(N(Cc3cc4ccccc4s3)c3ccccc3)C[C@@H]3CCN1[C@H]23 (stereo partly specified)	-4.4%	100µM*
CCn1ccnc1CC1COc2ccccc2O1 (stereo unspecified)	35.5µM*!	-4.0%
Nc1ccc(O)c(C(=O)O)c1	7.7%	?
CC(=O)O[C@@H]1C(=O)O[C@@H]2[C@H]1OC(=O)[C@@H]2OC(C)=O	17.1%	7.5%
O=C(c1cccc(F)c1)N1CCC2(CC1)CN(c1cccc(-c3ccccc3)c1)C2	?	89.1µM*
CC(C)=CCc1c2c(c3occ(-c4ccc(O)c(O)c4)c(=O)c3c1O)C=CC(C)(C)O2	25.1µM*	-151.2%
Cc1ncc2c(c1CNC(=O)c1cncs1)CCN(C(=O)c1cccc(-c3cccc(F)c3)c1)C2	-25.2%	-4.3%
CCC(C)[C@H]1COCCS(=O)(=O)N1Cc1ccc(Cl)cc1Cl (stereo partly specified)	28.2µM*	-29.6%
Cc1cc2nc3c(=O)[nH]c(=O)nc-3n(C[C@H](O)[C@H](O)[C@H](O)COP(=O)(O)OP(=O)(O)OC[C@H]3O[C@@H](n4cnc5c(N)ncnc54)[C@H](O)[C@@H]3O)c2cc1C	i	112µM*
C=C[C@@](C)(O)CC[C@@H]1[C@@]2(C)CCCC(C)(C)[C@@H]2CC[C@@]1(C)O	?	-26.9%
CC(C)CN1CC[C@@]2(CCCN(S(=O)(=O)c3ccccc3)C2)C1	-21.8%	-69.8%
COc1ccc(Oc2ncc3nc(-c4ccc(Cl)cc4)c(=O)n(CCC#N)c3n2)cc1	-26.5%	3.7%
CCN(CC)CCOC[C@H]1O[C@@H](O)[C@H](OCCN(CC)CC)[C@@H](O)[C@@H]1O	12.4%	-18.7%
COC(=O)c1c(OC)cc2c(c1C)Oc1c(Cl)c(OC(C)=O)c(Cl)c(C)c1C(=O)O2	11.2µM*	-25.5%
CN(C)c1ccc(C(=C2C=CC(=[N+](C)C)C=C2)c2ccccc2)cc1	-0.9%	-10.4%
COc1cccc(Nc2ncc3nc(-c4ccccc4)c(=O)n(C4CC4)c3n2)c1	-11.6%	-37.1%
Nc1c(S(=O)(=O)O)cc(Nc2ccc(Nc3nc(Cl)nc(Nc4ccc(S(=O)(=O)O)cc4)n3)c(S(=O)(=O)O)c2)c2c1C(=O)c1ccccc1C2=O	79.4µM*	?
COc1ccc(C(=O)c2ccccc2)c(O)c1	39.8µM*!	-20.8%
COC(=O)[C@@H]1CCCN1Cc1ccc2c(c1)CN(Cc1ccccc1)CCO2	-18.8%	1.7%
COc1cc(C)c(/C=C/C(C)=C/C=C/C(C)=C/C(=O)O)c(C)c1C	25.1µM*!	-8.3%
SMILES	EPAC2 ant val	EPAC1 ag val
COc1cccc(Cn2c(=O)c(-c3cn(C)c4ccccc34)nc3cnc(N4CCOCC4)nc32)c1	13.5%	0.0%
COc1cccc(Nc2ncc3nc(-c4cn(C)c5ccccc45)c(=O)n(C[C@H]4CCCO4)c3n2)c1	8.7%	112µM*
O=C(Oc1ccccc1)N1CCC2(CC1)CCN(c1cccc(-c3ccccc3)c1)CC2	-13.7%	18.6%
COC(=O)c1ccccc1NS(C)(=O)=O	?	-33.8%
CC(C)(C)NC(=O)[C@@H]1C[C@@H]2CCCC[C@@H]2CN1C[C@@H](O)[C@H](Cc1ccccc1)NC(=O)[C@H](CC(N)=O)NC(=O)c1ccc2ccccc2n1	?	-43.1%
CC(C)N=C(N)/N=C(\N)Nc1ccc(Cl)cc1	-10.1%[56.6 µM]	-16.7%
Cc1ccccc1N=Nc1ccc(N=Nc2c(O)ccc3ccccc23)c(C)c1	-19.0%	-25.6%
CCCCCCCCC(=O)NCc1cc(OC)c(O)cc1I	?	-45.5%
O=C(NC[C@@H]1CCCN2CCCC[C@H]12)c1cnn(-c2nccc(-c3cc4ccccc4o3)n2)c1C1CC1	-8.8%	-5.2%
FC(F)(F)c1ccccc1-c1cncnc1NCCc1cnc[nH]1	-13.9%	16.7%
COC(=O)c1c(C)[nH]c(C)c1C(=O)c1ccccc1Cc1ccccc1	79.4µM*!	4.2%
O=C1O/C(=C/Br)CCC1c1cccc2ccccc12 (stereo unspecified)	3.98µM*	-0.8%
COc1cc(C)c(C(=O)Oc2cc(C)c(C(=O)O)c(O)c2C)c(OC)c1C	50.1µM*	-128.3%
COc1cc2cc3c4c(cc(OC)c(OC)c4c2cc1OC)CCN3C	50.1µM*	?
CC(=O)N1CCC2(CC1)CN(c1ccncc1)C2	-25.6%	-41.5%
COc1cc(-c2noc(C)c2-c2ccc(N(C)C)nc2)cc(OC)c1OC	?	-2.3%
CCOC(=O)/C=C/c1ccc2oc3ccccc3c(=O)c2c1	-15.3%	-0.8%
COc1cccc(OC)c1OCCNC[C@@H]1COc2ccccc2O1	-28.2%	-16.3%
CC(C)c1c(O)ccc2c1CCC1[C@@](C)(CO)CCC[C@@]21C (stereo partly specified)	-22.1%	28.5%
COC(=O)c1cc(CNC(=O)c2ccccc2F)cc(NC(=O)c2ccccc2OC)c1	?	-5.9%
O=C(c1ccncc1)N1CCC[C@@]2(CCN(c3ncccn3)C2)C1	-14.4%	-76.8%
CCc1oc2ccccc2c1C(=O)c1cc(I)c(O)c(I)c1	63.1µM*	-35.8%
COc1ccc(-c2oc3ccccc3c(=O)c2O)cc1OC	-10.1%	5.9%
COc1cccc(Nc2ncc3nc(C)c(=O)n(C[C@H]4CCCO4)c3n2)c1	-11.1%	5.7%
Cc1oc(-c2ccccc2NC(=O)C2CCC2)nc1CNC(=O)c1cccc(C(F)(F)F)c1	-36.2%	13.3%
SMILES	EPAC2 ant val	EPAC1 ag val
CN(C)c1ccc(/C=C/c2ccnc3c2ccc2ccccc23)cc1	33.4%	?
N#Cc1ccc(CN2CC[C@@]3(CCCN(C(=O)c4ccco4)C3)C2)cc1	-12.2%	-29.4%
CN1CCN(c2nc(-c3ccc(N(C)C)cc3)nc3ccccc23)CC1	-3.9%	-7.9%
COc1cccc(Nc2ncc3nc(-c4cc(F)cc(F)c4)c(=O)n(C4CC4)c3n2)c1	-5.9%	100µM*
CCC(=O)c1ccc(O)cc1	16.4%	-11.8%
COc1ccc(CN2[C@@H](CC(=O)O)c3ccc(C(F)(F)F)cc3S2(=O)=O)cc1	?	25.5%
O=C(c1cccc(F)c1)N1CCC2(CCCN(c3cccc(-c4ccccc4)c3)C2)CC1	-19.4%	100µM*
N[C@H](C(=O)O)[C@@H](O)c1ccc(O)c(O)c1	79.4µM*	?
Cc1nc2ccc(C(=O)N3CCOc4ccc(CN5CCOCC5)cc4C3)cc2nc1C	-11.0%	-0.3%
O=S1(=O)CCO[C@H]2Cc3ccccc3[C@H]2N1Cc1cccc(C(F)(F)F)c1	28.2µM*	-83.8%
Cc1noc(C)c1C(=O)N1CCC2(CCCN(c3ncccn3)C2)CC1	-23.8%	-13.4%
O=C(c1cc(C(F)(F)F)cc(C(F)(F)F)c1)N1CCC2(CC1)CCN(c1ncccn1)CC2	?	-80.5%
COc1ccccc1CC(=O)NCC1Cc2cc(F)cc(-c3cncnc3)c2O1 (stereo unspecified)	-20.2%	2.6%
O=S1(=O)CCO[C@H]2Cc3ccccc3[C@H]2N1Cc1cccc(F)c1	?	-15.2%

Compound activity deposited in PubChem BioAssay by National Center for Advancing Translational Sciences (NCATS).
